# Reference: ChEMBL document CHEMBL4513216, “Probing the Open Global Health Chemical Diversity Library for Multistage-Active Starting Points for Next-Generation Antimalarials” (ACS Infect Dis, 2020)
# Out of some 69,000 compounds screened, about 8,600 (12%) showed an effect of 50% or more. This excerpt belongs to a sample that is enriched for strong results.
# Tested on: Plasmodium berghei
# Experiment: Screen against P. berghei liver stage (PbLuc), transformed with Luciferase, at 10uM
# Format: functional, HepG2
# Conditions: tested at 10 uM
row,Compound,INHIBITION [%]
1,CCN(Cc1ccncc1)C1CCCN(Cc2ccc(F)cc2OC)C1 (stereo not given),25.5
2,Cc1ccc(NC(=O)Cn2cc(I)cn2)cc1C,66.5
3,CC(C)NC(=O)[C@H]1C[C@H]2OCC[C@H]2N(Cc2ccc3ccccc3n2)C1,61.4
4,Cc1noc(C)c1CN(C)C(=O)Cn1c(=O)n(C)c2ccccc21,26.8
5,Fc1ccc(NC2CCCN(Cc3ccncc3)C2)cc1 (stereo not given),-10.6
6,COc1cc(/C=C/c2ncc(C(=O)O)s2)cc(Cl)c1OC,41.5
7,Cc1c(C(=O)NCC2CCS(=O)(=O)C2)cnn1-c1ccccc1 (stereo not given),57.8
8,CCN1CC(COC(=O)c2ccc(N(C)C)cc2F)CC1=O (stereo not given),-56.7
9,Cc1cccn2c(=O)cc(OC(=O)c3ccc(OC(C)C)cc3)nc12,-5.59
10,CC(C)NC(=O)N1Cc2nccn2CC(CN2CCCC2)C1 (stereo not given),73
11,COc1cccc(C2CC(=O)Nc3nc(N4CCOCC4)sc32)c1OC (stereo not given),13.4
12,CS(=O)(=O)N1CCN(c2ccc(Nc3ccccn3)nn2)CC1,21.5
13,Cc1ccc(NC(=O)CCc2cnn(C)c2)cc1F,22.3
14,O=C(NCC1CCOCC1)[C@H]1C[C@@H]2CCN(Cc3ccncc3)C[C@@H]2O1,10
15,CN(C)c1ncc(I)c(C2CCCN2C)n1 (stereo not given),-54.1
16,CC(NC(=O)Nc1ccc(N2CCCC2)nc1)c1nncn1C (stereo not given),9.54
17,Cc1nc(C)n(CC2CCCN(c3ncnc4ccsc34)C2)n1 (stereo not given),83.1
18,O=C(CCc1nccs1)N1CCN(c2ccc(Cl)cn2)CC1,35.3
19,O=C(O)c1ccc(=O)n(CC(c2ccc(F)cc2)N2CCCCCC2)c1 (stereo not given),14.65
20,CCN(CC1CN(Cc2nc(C3CC3)no2)CCO1)c1cccnn1 (stereo not given),87.6
21,O=C(c1ccc(F)cc1Cl)N1CCC(Nc2cccnn2)CC1,41.4
22,CN(Cc1cccnc1)[C@@H]1CN(C(=O)NC2CC2)[C@@H]2CCCO[C@H]12,32.2
23,O=C1CO[C@@H]2CN(CC3CC3)C[C@H]2N1Cc1cccc(F)c1,75.4
24,CCn1nc(C)c2nnn(CC(=O)Nc3ccccc3)c(=O)c21,49.9
25,CNc1ncc(CN2CCCC2c2[nH]ncc2C(=O)N(C)C)cn1 (stereo not given),20.2
26,CC(C)(C)N1CC(C(=O)NCc2cn3cccnc3n2)CC1=O (stereo not given),53.9
27,CCc1nc(NCc2ccccn2)c2c(n1)c(C)nn2C,42.1

row,Compound,INHIBITION [%]
1,O=C1CC[C@H]2CN(Cc3ccc(Cl)s3)CC[C@H]2N1CCc1c[nH]cn1,78.5
2,COC1C[C@@H]2CN(C(=O)c3cccc4c3OCCO4)C[C@@H]2C1 (stereo not given in full),40.625
3,CCc1nnc2n1CCN(C(=O)c1cc3c(F)cccc3[nH]1)C2,21
4,Cn1nc(CN2CCCC2)c2c1CN(C(=O)Nc1cccc(F)c1)CC2,20.1
5,O=C(NCc1ccco1)Nc1cccc(S(=O)(=O)C(F)F)c1,42.4
6,O=C1C[C@H]2[C@@H](CCN2C(=O)Cc2cccs2)N1Cc1cccnc1,24.9
7,Nc1nccnc1C(=O)NC1CCCN(Cc2c(F)cccc2F)C1 (stereo not given),21.8
8,COc1ccccc1C1CCN(C(=O)CN2C(=O)OC(C)(C)C2=O)CC1,-140
9,CCc1cccc2cc(CNCCOC)c(=O)[nH]c12,24.95
10,CCOC(C)c1noc(CN2CCN(c3nnc(C)s3)CC2)n1 (stereo not given),65.8
11,Cc1[nH]nc2ncc(C(=O)N3CCN(CC(C)O)CC3)cc12 (stereo not given),-0.96
12,Cc1noc(C)c1CNCC1(COc2cccnc2)C[C@@H](O)[C@@H](O)C1 (stereo not given in full),27.5
13,CNCc1cc(C)n(-c2ccccc2OC)c1C,70.3
14,CN(C)CC1CN(Cc2coc(-c3ccc(Cl)cc3)n2)CCO1 (stereo not given),72.9
15,Cc1cccc(N(CC(=O)N2CCCCC2)C(=O)C2CCCO2)c1 (stereo not given),-84.1
16,COCC1CN(Cc2csc(C)n2)Cc2nccn2C1 (stereo not given),4.61
17,COCCOCC(=O)N1CCC(O)(c2ccc3nc(C)ccc3c2)CC1,-18.5
18,COc1ccc(-c2c(C)nn3c(=N)c(C#N)n[nH]c23)cc1OC,85
19,Cc1cc(C2CCCN(CC(=O)N3CCCc4ccccc43)C2)n[nH]1 (stereo not given),19.9
20,O=C(c1nnn(-c2ccc(F)cc2)n1)N(CCO)Cc1ccccc1,-137
21,CCCc1nnc(SCc2cc(=O)n3c4c(sc3n2)CCCC4)[nH]1,-4.35
22,CC(CCNC(=O)N1CCC1)N(C)C(=O)OC(C)(C)C (stereo not given),8.18
23,CC1CC(=O)c2cc(C(=O)N3CCc4ccccc43)c(=O)[nH]c2C1 (stereo not given),21.5
24,COc1cc(N2C[C@H]3CCN(CCN4CCCC4)C[C@H]3C2)ncn1,52.6
25,COc1cccc2cc(CNC(=O)N3CCC(C(N)=O)CC3)oc12,-36.1
26,CCn1c(Cn2cncn2)nnc1C1CCN(C2CCNCC2)CC1,-3.51
27,CN1CCC(C)(CN(C)Cc2ccc(CCC(C)(C)O)cc2)C1 (stereo not given),32.4

row,Compound,INHIBITION [%]
1,COc1ccc(CN2C[C@@H]3CN(C(=O)[C@H]4CCCO4)C[C@@H]3C2=O)cc1,-43
2,O=C(Nc1nncs1)NC1CCCc2c1cnn2CCO (stereo not given),21.7
3,O=C(c1cccc(F)c1)N1CCC2(CC1)CN(c1ccccn1)CCO2,57.9
4,CCCc1nc(C)c(C(=O)NCCN2CCCCC2)s1,-21.9
5,COc1cccc2c1ccn2CCC(=O)N1CCCC(C(=O)O)C1 (stereo not given),-22.9
6,CC1c2ncc(CNC(=O)C3CC3)n2CCN1Cc1ccsc1 (stereo not given),-10.3
7,CC(C)c1nc(C2CCCN(C(=O)c3cccc4c3OCO4)C2)no1 (stereo not given),42
8,CCC[C@H]1CN(S(=O)(=O)c2ccc(-c3c(C)noc3C)s2)C[C@@H]1N,72.6
9,CN(C)C(=O)CCCn1ccc(NC(=O)NCc2cccc(F)c2)n1,13.8
10,CCCn1nc2c(cc1=O)CN(CCCS(N)(=O)=O)CC2,47.6
11,CNC(=O)CCc1cccc(C2CCCN(c3cc(C)ncn3)C2)n1 (stereo not given),44.8
12,NC(=O)CC1CCN(C(=O)NCc2cccc(-n3cccn3)c2)CC1,-0.378
13,O=C(NCCc1cnccn1)C1(N2CCCCC2)Cc2ccccc2C1,43.7
14,CCN(CC)C(=O)Cn1cc(-c2nc(-c3ccccc3C)no2)nn1,-19.1
15,O=C(C1CN(CC2CCOCC2)CC12CCOCC2)N1CCOCC1 (stereo not given),23.3
16,CCCn1nccc1NC(=O)CN1CCCC1c1cccn1C (stereo not given),25.1
17,CCc1ncc(CN2CCCC3(CCC(=O)N(CCC(C)C)C3)C2)cn1 (stereo not given),0.818
18,O=S1(=O)C[C@@H]2[C@H](C1)N(Cc1cc(Cl)cc(Cl)c1)CCN2CC1CC1,25.4
19,Cc1nc(C)c(C(=O)NCCNc2ncccn2)s1,38.8
20,CC(C)(C)n1cc(C(=O)N2CCN(Cc3ccccc3F)CC2)cn1,71.4
21,CC(NC(=O)NC1CCN(Cc2ccncc2)CC1)c1ccc(F)cc1 (stereo not given),75.7
22,CCC(C)C(=O)NS(=O)(=O)c1ccc(C#N)cc1C(F)(F)F (stereo not given),9.54
23,CS(=O)(=O)c1ccc(CN2CCCCC2c2cccc(F)c2)cc1 (stereo not given),34
24,Cc1cccc(C(=O)N2CCC3(CCN(c4cnn(C)c4)C3=O)C2)n1 (stereo not given),24.9
25,CCOCc1nc(N2CCOCC2)sc1C(=O)NCCCc1ccco1,24.5
26,COc1cc(C2CC(=O)Nc3c2c(=O)[nH]n3C2CCCC2)ccc1O (stereo not given),27.4
27,Cc1noc(C)c1-c1ccnc(C2CCN(S(=O)(=O)N(C)C)CC2)c1,35.2

row,Compound,INHIBITION [%]
1,O=C(O)c1nnn(-c2ccc(F)c(F)c2)c1-c1ccncc1,-6.32
2,CCN(C)CC1CCN(C(=O)Nc2ccc(-c3csnn3)cc2)C1 (stereo not given),-32.3
3,O=C(C1CCC1)N1CCC2(COCc3cnc(-c4cccnc4)nc32)C1 (stereo not given),-40.4
4,CCc1csc(C2CCCN(C(=O)c3cnc[nH]3)C2)n1 (stereo not given),10
5,Cn1cc(C(=O)N[C@H]2CN(Cc3nccs3)[C@@H]3CCCO[C@H]23)cn1,-8.94
6,Cc1ccc(OCC(C)NS(C)(=O)=O)cc1 (stereo not given),-1.7
7,CC(C)N1CCCC(CNC(=O)CN(C)S(=O)(=O)c2ccccc2)C1 (stereo not given),-3.21
8,CCOCC1CN(Cc2ccoc2)Cc2nn(CC3CC3)cc21 (stereo not given),-19.4
9,COc1ccc(CCNC(=O)C(C)Nc2cccc(C)c2C)cc1 (stereo not given),20.9
10,c1cc(CN2CCCC3(COCCN(Cc4c[nH]nn4)C3)C2)cs1 (stereo not given),-4.88
11,Cc1cc(CNCC2CCCN(C(=O)OC(C)(C)C)C2)no1 (stereo not given),39
12,Cc1cc(C)nc(N2CCC(C(=O)Nc3ncc[nH]3)CC2)n1,47.9
13,CC(=O)N1CCN(C(=O)c2cnc(OC(C)C)c(Cl)c2)CC1,-2.32
14,CCc1nnsc1-c1nc(C(C)C)nn1-c1ccc2c(c1)OCO2,12.4
15,CC(C)(O)CN1CCN(C(=O)c2cnn(-c3ccccc3F)c2)CC1,58.5
16,CCc1nc2c(s1)C(N(C)C(=O)c1csnn1)CCC2 (stereo not given),68
17,O=C(Nc1ccccc1F)C1=NOC2(CCNCC2)C1,-18.5
18,CC(C)(CO)CNC(=O)c1cc(-c2cc[nH]n2)n2ccccc12,41.2
19,CC(CCNC(=O)NCCc1ccc(S(N)(=O)=O)cc1)c1ccccc1 (stereo not given),54.8
20,Cc1noc([C@]23COC[C@H]2CN(C(=O)COC2CCCC2)C3)n1,-5.89
21,O=C(c1ccc2c(c1)OCO2)N1CCCSCC1CN1CCCC1 (stereo not given),3.16
22,CCOc1ccccc1-n1c(-c2cn(CC)nc2C)n[nH]c1=O,18
23,CC(C)NC(=O)CS(=O)(=O)Cc1coc(-c2ccc(F)cc2)n1,33.8
24,CCOC(=O)N[C@H]1C[C@@H](C(=O)NCc2cccc(Cl)c2)N(C)C1,-0.71
